In PubChem BioAssay AID743449 (Broad Institute, 2014):
Screen size: about 9,900 compounds; about 90 (0.9%) were called active. Inconclusive results (about 2%) are left out.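 How the source made its calls: active means mean normalized replicate activity at least 50 and at least half of replicates each reaching 50; inconclusive means only one of the two criteria met; inactive means neither criterion met.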 Only a selection was taken, and actives are over-represented in it overall.

Assay: reduction of CTGF mRNA in DLD1 cells – DLD1 colon cancer cells, RT-qPCR, single point, primary screen (AID 743449);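 further: 0% = neutral control wells and 100% = dasatinib control wells; higher means stronger suppression of CTGF expression like dasatinib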
Settings: 24 h, at 12.5 µM, active compounds read high

Row | SMILES | inhibition
1 | CC(=O)N1CCCCN2[C@@H](CO)[C@@H](c3ccc(-c4ccccc4)cc3)[C@@H]2C1 | -12.5% (inactive)
2 | COc1ccccc1NC(=O)N[C@H]1CC[C@H](CCNS(=O)(=O)c2ccc(Cl)cc2)O[C@@H]1CO | 8.99% (inactive)
3 | C[C@@H]1CN([C@H](C)CO)C(=O)Cc2cc(N(C)C)ccc2O[C@H]1CN(C)Cc1ccc(-c2ccccc2)cc1 | -24.6% (inactive)
4 | COc1ccccc1C#Cc1ccc([C@H]2[C@H](CO)N3CCCCN(C(=O)C4CCC4)C[C@@H]23)cc1 | 68.7% (active)
5 | COc1cccc(C#Cc2ccc3c(c2)O[C@@H](CN(C)C(=O)CN2CCOCC2)[C@@H](C)CN([C@H](C)CO)S3(=O)=O)c1 | 8.35% (inactive)
6 | CN1C(=O)c2cc(NS(=O)(=O)c3ccccc3F)ccc2OC[C@@H]2O[C@H](CC(=O)NC3Cc4ccccc4C3)CC[C@@H]21 | -9.49% (inactive)
7 | C/C=C/c1ccc([C@H]2[C@@H](CO)N(C(=O)Nc3ccccc3F)[C@H]2C#N)cc1 | 23.1% (inactive)
8 | C[C@@H]1CN([C@H](C)CO)C(=O)c2ccccc2-c2ccccc2CO[C@@H]1CN(C)Cc1cccc2c1OCCCO2 | 59.4% (active)
9 | C[C@@H]1CN([C@@H](C)CO)C(=O)c2ccccc2-c2ccccc2CO[C@@H]1CN(C)Cc1ccccc1C(F)(F)F | -64.4% (inactive)
10 | CC(=O)N1CCCCN2[C@@H](CO)[C@H](c3ccc(-c4ccccc4)cc3)[C@@H]2C1 | 62% (active)
11 | Cc1cccc(S(=O)(=O)N2C[C@H](O)COC[C@@H]3O[C@@H](CC(=O)Nc4ccccc4)CC[C@H]32)c1 | 8.1% (inactive)
12 | C[C@H]1CN([C@@H](C)CO)C(=O)Cc2cc(NC(=O)C3CCCCC3)ccc2O[C@H]1CN(C)Cc1ccc(Cl)c(Cl)c1 | 35.6% (inactive)
13 | COc1cccc(S(=O)(=O)N[C@H]2CC[C@@H](CC(=O)NC3Cc4ccccc4C3)O[C@H]2CO)c1 | 0.76% (inactive)
14 | CC(C)(C)[S@@](=O)N1Cc2cc(C(=O)NCCc3ccncc3)nc(-c3cccc(-c4cccc(C#N)c4)c3)c2[C@H]1CCO | 67.3% (active)
15 | C[C@@H]1CN([C@@H](C)CO)C(=O)c2ccccc2-c2ccccc2CO[C@H]1CN(C)C(=O)Nc1cccc(C(F)(F)F)c1 | 64.7% (active)
16 | Cc1ccc(S(=O)(=O)N2C[C@@H](O)COC[C@H]3O[C@@H](CC(=O)NCc4ccc5c(c4)OCO5)CC[C@@H]32)cc1 | 25.4% (inactive)
17 | C[C@@H]1CN([C@H](C)CO)C(=O)Cc2cc(NC(=O)C3CCCCC3)ccc2O[C@H]1CN(C)Cc1ccc(Cl)c(Cl)c1 | -7.16% (inactive)
18 | CCC(=O)N1C[C@H](C)[C@@H](OC)CN(C)C(=O)c2ccc(NC(=O)CC(F)(F)F)cc2OC[C@@H]1C | -9.99% (inactive)
19 | CC(C)(C)[S@](=O)N1Cc2cc(C(=O)NC3CCC3)nc(-c3cccc(-c4ccccc4F)c3)c2[C@@H]1CCO | 41% (inactive)
20 | C[C@H]1CN([C@@H](C)CO)C(=O)c2cc(C#Cc3ccccc3)cnc2O[C@H]1CN(C)C(=O)c1ccccc1 | 65.3% (active)
21 | C[C@H](CO)N1C[C@H](C)[C@H](CN(C)Cc2ccc3c(c2)OCCN3C)OCc2ccccc2-c2ccccc2C1=O | -137% (inactive)

Row | SMILES | inhibition
22 | COc1ccccc1C(=O)Nc1ccc2c(c1)C(=O)N(C)C[C@H](OC)[C@H](C)CN(C(C)=O)[C@H](C)CO2 | -22.7% (inactive)
23 | C[C@@H]1CN([C@@H](C)CO)C(=O)c2ccccc2-c2ccccc2CO[C@@H]1CN(C)Cc1ccc(Oc2ccccc2)cc1 | 44.4% (inactive)
24 | O=C(Nc1ccc2c(c1)[C@@H]1C[C@H](CC(=O)N3CCc4ccccc4C3)O[C@H](CO)[C@@H]1O2)c1ccc2c(c1)OCO2 | -19.3% (inactive)
25 | Cc1noc(C)c1S(=O)(=O)N(C)C[C@H]1OCCCC[C@@H](C)Oc2ccc(NC(=O)CCC(F)(F)F)cc2C(=O)N([C@@H](C)CO)C[C@H]1C | -10.5% (inactive)
26 | COc1ccccc1CN1[C@@H]2c3ccc(C4=CCCC4)c(=O)n3C[C@H]1[C@H](CO)[C@H]2C(=O)N(C)C | 2.56% (inactive)
27 | O=C(c1cccc(F)c1)N1CCCCN2[C@H](CO)[C@H](c3ccc(C#CC4(O)CCCC4)cc3)[C@@H]2C1 | 58.8% (active)
28 | CO[C@H]1CC[C@H]2CCOc3c(C#N)cccc3C(=O)N(C)C[C@@H](OC)[C@@H](C)C(=O)N(C)C[C@H]1O2 | -18.4% (inactive)
29 | C[C@@H]1CN([C@H](C)CO)S(=O)(=O)c2ccc(C#Cc3cccc(F)c3)cc2O[C@@H]1CN(C)S(=O)(=O)c1cn(C)cn1 | 72.6% (active)
30 | COc1ccccc1-c1ccc2c(c1)[C@H]1[C@H](CCN1S(=O)(=O)c1ccc(C)cc1)[C@@H](CO)N2 | 17.3% (inactive)
31 | O=C(Nc1ccc(F)cc1)N1C[C@@H]2[C@H](c3ccccc31)[C@@H](CO)N2Cc1ccccc1Cl | -18.1% (inactive)
32 | C[C@H]1CN([C@@H](C)CO)C(=O)c2cc(-c3ccncc3)cnc2O[C@@H]1CN(C)C(=O)CN1CCOCC1 | 4.89% (inactive)
33 | CN1C(=O)c2cc(NC(=O)c3cccc(Cl)c3)ccc2OC[C@H]2O[C@H](CC(=O)NC3CCCCC3)CC[C@H]21 | -12.4% (inactive)
34 | O=C(CC1CC1)N1CC(=O)N2[C@@H](CO)[C@H](c3ccc(/C=C/c4ccccc4)cc3)[C@@H]2C1 | 52.4% (active)
35 | CCC(=O)N1Cc2cc(C(=O)NCc3cccc(F)c3)nc(-c3cccc(C4=CCCC4)c3)c2[C@H]1CCO | 50.2% (active)
36 | C[C@H]1CN([C@@H](C)CO)C(=O)c2ccccc2-c2ccccc2CO[C@H]1CN(C)Cc1ccc(Oc2ccccc2)cc1 | 47.8% (inactive)
37 | C[C@@H](NC(=O)C[C@@H]1CC[C@H]2[C@@H](COc3ccc(NC(=O)C4CCOCC4)cc3C(=O)N2C)O1)c1ccccc1 | -5.56% (inactive)
38 | C[C@H](CO)N1C[C@H](C)[C@@H](CN(C)S(=O)(=O)c2cn(C)cn2)OCc2ccccc2-c2ccccc2C1=O | 13.5% (inactive)
39 | C[C@@H]1CCCCO[C@@H](CN(C)C(=O)Nc2ccccc2)[C@H](C)CN([C@@H](C)CO)C(=O)c2cc(NC(=O)Nc3ccccc3)ccc2O1 | 16.9% (inactive)
40 | O=C(CN1CCOCC1)N1CC(=O)N2[C@H](CO)[C@H](c3ccc(-c4cccc(F)c4)cc3)[C@@H]2C1 | -2.97% (inactive)
41 | CCCC(=O)Nc1ccc2c(c1)C(=O)N(C)C[C@H](OC)[C@@H](C)CN(Cc1ccc(F)cc1)[C@H](C)CO2 | -14.1% (inactive)
42 | COc1ccc(CN(C)C[C@H]2Oc3ccc(NC(=O)Nc4ccc5c(c4)OCO5)cc3CC(=O)N([C@@H](C)CO)C[C@@H]2C)cc1 | -64.7% (inactive)

Row | SMILES | inhibition
43 | C[C@H]1CN([C@@H](C)CO)C(=O)c2cc(NC(=O)C3CC3)ccc2O[C@@H]1CN(C)S(=O)(=O)c1ccccc1 | -17.4% (inactive)
44 | CN1C(=O)c2cc(NC(=O)Cc3cccs3)ccc2OC[C@H]2O[C@@H](CC(=O)NCCc3ccncc3)CC[C@@H]21 | -83.9% (inactive)
45 | CCCC(=O)N1CCC2(CC1)CN[C@@H](CO)c1[nH]c3cc(OC)ccc3c12 | -5.58% (inactive)
46 | COc1ccc(S(=O)(=O)Nc2ccc3c(c2)C(=O)N([C@H](C)CO)C[C@H](C)[C@@H](CN(C)S(=O)(=O)c2ccc(Cl)cc2)OCCCC[C@H](C)O3)cc1 | -8.83% (inactive)
47 | O=C(NC[C@H]1N[C@H](CO)[C@@H]1c1ccc(-c2cncnc2)cc1)C1CCCCC1 | -7.65% (inactive)
48 | CCc1nc(N2[C@@H](C#N)[C@@H](c3ccccc3-c3ccc(F)cc3)[C@@H]2CO)sc1C | 10.1% (inactive)
49 | CO[C@H]1CN(C)C(=O)c2ccc(NC(=O)c3nc4ccccc4s3)cc2OC[C@@H](C)N(Cc2cccnc2)C[C@@H]1C | 1.26% (inactive)
50 | C[C@@H]1CN([C@@H](C)CO)C(=O)c2c(c3ccccc3n2C)-c2ccccc2CO[C@H]1CN(C)S(=O)(=O)c1ccc([N+](=O)[O-])cc1 | 7.85% (inactive)
51 | O=S(=O)(c1ccccc1)N1CCCCN2[C@@H](CO)[C@H](c3ccc(C#CC4CCCC4)cc3)[C@@H]2C1 | 1.07% (inactive)
52 | C[C@H]1CC=CC[C@H](c2cccc(Cl)c2)NC(=O)[C@@H](Cc2ccccc2)N(C)C(=O)c2ccccc2O1 (mixture of isomers) | -83.3% (inactive)
53 | C[C@@H]1CCCCO[C@@H](CN(C)Cc2ccc(C(=O)O)cc2)[C@H](C)CN([C@H](C)CO)C(=O)c2cc(N(C)C)ccc2O1 | -3.21% (inactive)
54 | CN1C(=O)c2cc(NC(=O)Nc3ccccc3Cl)ccc2OC[C@@H]2O[C@@H](CC(=O)O)CC[C@H]21 | -2.71% (inactive)
55 | CO[C@@H]1CN(C)C(=O)c2ccc(NC(=O)c3nc4ccccc4s3)cc2OC[C@@H](C)N(Cc2cccnc2)C[C@@H]1C | 1.63% (inactive)
56 | O=C([C@H]1[C@H](CO)[C@H]2Cn3c(ccc(-c4ccc(F)cc4)c3=O)[C@H]2N1Cc1cocn1)N1CCCCC1 | 53.6% (active)
57 | CC(C)N(C[C@H]1N[C@H](CO)[C@H]1c1ccccc1)S(=O)(=O)c1ccccc1 | -1.38% (inactive)
58 | O=C1C[C@H](c2ccccc2)C(=O)N[C@H](c2ccccc2)C/C=C\C[C@H](c2ccccc2)N1 | -5.88% (inactive)
59 | COc1ccc(CN(C)C[C@@H]2OCCCC[C@@H](C)Oc3ccc(NC(=O)C4CCCCC4)cc3C(=O)N([C@H](C)CO)C[C@@H]2C)cc1 | -11.6% (inactive)
60 | C[C@H]1CC=CC[C@@H](c2ccc(F)cc2)NC(=O)[C@H](Cc2ccccc2)N(C)C(=O)c2ccccc2O1 (mixture of isomers) | 64% (active)
61 | CC(=O)N1CC2(C1)[C@H](c1ccccc1)[C@H](CO)N2C(=O)c1cnccn1 | -10.2% (inactive)
